Drawing on PubChem BioAssay, this text covers z-score and viability for 37 compounds.

Where “and” joins values, the source holds several entries; their conditions need not be identical. Identical values can stand only once. Calls of active or inactive are those of the source.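 The calls were made as follows: active = normalized viability below 100% at a tested concentration; inactive = the rest.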

A short description of the first assay: MELAS cybrid and Rieske KO viability enhancers – cell-based, MELAS cybrids, Rieske KO mouse fibroblasts, CellTiter-Glo, primary screen (AID 1508586).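 Also: z relative to plate mean and SD of compound and empty wells.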 Conditions: Rieske KO mouse fibroblast survival, low glucose, CellTiter-Glo 72 h. (In general: ATP-based viability assays read luminescence as a measure of living cells.)
Regarding `OCCN1CCN(CCCN2c3ccccc3Sc3ccc(C(F)(F)F)cc32)CC1`, the z-score was -0.139 and 0.376.

For the compound `NS(=O)(=O)c1cc2c(cc1Cl)NC=NS2(=O)=O`, the z-score is 0.72 and -0.309.

As to `O=C1C(CCS(=O)c2ccccc2)C(=O)N(c2ccccc2)N1c1ccccc1` (stereo unspecified), the z-score came out at 0.23.

`Cc1ccc(-c2cc(C(F)(F)F)nn2-c2ccc(S(N)(=O)=O)cc2)cc1`: the z-score is 1.13 and 1.16 and 1.29.

For `CN[C@H]1CC[C@@H](c2ccc(Cl)c(Cl)c2)c2ccccc21`, the z-score turned out to be 0.309.

Regarding `Cc1ccccc1C(OCCN(C)C)c1ccccc1` (stereo unspecified), the z-score is -0.358 and 0.0536.

In the case of `CCc1nc(N)nc(N)c1-c1ccc(Cl)cc1`, the z-score is 0.731 and -0.178.

Turning to `COc1cc2nc(N(C)CCCNC(=O)C3CCCO3)nc(N)c2cc1OC` (stereo unspecified), the z-score is 0.382 and 0.0438.

With `CN(C)CCOC(c1ccc(Cl)cc1)c1ccccn1` (stereo unspecified), the z-score is -1.05.

On to `N[C@@H](C(=O)N[C@@H]1C(=O)N2C(C(=O)O)=C(Cl)CS[C@H]12)c1ccccc1`, for which the z-score is -0.142.

Take `NCc1ccc(S(N)(=O)=O)cc1`: the z-score was -0.0568.

With `Cc1ncc([N+](=O)[O-])n1CC(C)O` (stereo unspecified), the z-score is 0.828 and -0.245 and -0.0796.

As for `Cc1ccc(C)c(OCCCC(C)(C)C(=O)O)c1`, the z-score was 0.636 and -0.228 and 0.576.

In the case of `CN1CCCC(n2nc(Cc3ccc(Cl)cc3)c3ccccc3c2=O)CC1` (stereo unspecified), the z-score was 0.19 and 0.396.

Take `NS(=O)(=O)c1cc2c(cc1C(F)(F)F)NC(Cc1ccccc1)NS2(=O)=O` (stereo unspecified): the z-score was -0.203.

`COC1=CC(=O)C[C@@H](C)[C@]12Oc1c(Cl)c(OC)cc(OC)c1C2=O`: the z-score amounted to 0.726.

In the case of `Cc1cn([C@H]2C[C@H](N=[N+]=[N-])[C@@H](CO)O2)c(=O)[nH]c1=O`, the z-score is 0.0413 and -0.28.

For `CN(CCOc1ccc(CC2SC(=O)NC2=O)cc1)c1ccccn1` (stereo unspecified), the z-score was 0.76 and -1.4.

As for `COc1ccc(OC)c(C(O)CNC(=O)CN)c1` (stereo unspecified), the z-score was -0.177.

Consider `OC(CCN1CCCC1)(c1ccccc1)C1CCCCC1` (stereo unspecified), for which the z-score came out at 0.369.

For the compound `NC(=O)N1c2ccccc2CC(=O)c2ccccc21`, the z-score was -1.12 and 0.011 and -0.438.

As for `CCCNCC(O)COc1ccccc1C(=O)CCc1ccccc1` (stereo unspecified), the z-score was -0.529 and -0.098 and 0.366.

Turning to `C/C=C/C(=O)N(CC)c1ccccc1C`, the z-score is -1.25 and -1.17.

As for `CCCCCCNC(=O)n1cc(F)c(=O)[nH]c1=O`, the z-score was 0.677 and -3.1.

Take `NC(=O)c1cnccn1`: the z-score is -1 and -0.0443.

As for `CN(C)CCc1c[nH]c2ccc(C[C@H]3COC(=O)N3)cc12`, the z-score is -0.25.

Consider `COc1ccccc1OCC(O)COC(N)=O` (stereo unspecified), for which the z-score is -0.0724 and 0.212.

Turning to `COC(=O)Nc1nc2ccc(C(=O)c3ccccc3)cc2[nH]1`, the z-score was 0.0815 and 0.438 and 0.923.

With `Cn1cnc([N+](=O)[O-])c1Sc1ncnc2nc[nH]c12`, the z-score was 0.8 and 0.138.

In the case of `c1ccc2[nH]c(-c3cscn3)nc2c1`, the z-score was 0.655 and 0.153.

`Cc1onc(-c2c(Cl)cccc2Cl)c1C(=O)N[C@@H]1C(=O)N2[C@@H]1SC(C)(C)[C@@H]2C(=O)O`: the z-score is 0.0231.

With `Clc1ccc2c(c1)C(N1CCNCC1)=Nc1ccccc1O2`, the z-score is 0.449 and -0.479.

With `CO[C@@]1(NC(=O)Cc2cccs2)C(=O)N2C(C(=O)O)=C(COC(N)=O)CS[C@@H]21`, the z-score is -0.518.

As for `CCc1cccc2c3c([nH]c12)C(CC)(CC(=O)O)OCC3` (stereo unspecified), the z-score is -0.359.

`CC(C)(C)NCC(O)COc1cccc2c1C[C@H](O)[C@H](O)C2` (stereo partly specified): the z-score was -0.345.

As to `O=S(=O)(O)CCS`, the z-score was 0.659 and -0.304.

As to `O=c1[nH]cc(F)c(=O)[nH]1`, the z-score is 0.32 and 1.37 and 2.42.

Another assay in a line: drug combination growth inhibition, ovarian cancer – cell-based, oncology-focused library, rucaparib conditional, profiling panel (AID 1508598). Conditions: patient-derived ovarian cancer cells, CellTiter-Glo viability, 144 h; at 0.000305 µM; OCI-C5x cells; with rucaparib 10 µM; stronger effect = lower value; 100% = cells with rucaparib alone.
The term viability denotes a read-out of living cells in per cent, often relative to untreated cells. `Cc1ccc(-c2cc(C(F)(F)F)nn2-c2ccc(S(N)(=O)=O)cc2)cc1`: the viability is 113% (inactive).

With `CN(CCOc1ccc(CC2SC(=O)NC2=O)cc1)c1ccccn1` (stereo unspecified), the viability was 112% (inactive).

In the case of `CCCCCCNC(=O)n1cc(F)c(=O)[nH]c1=O`, the viability is 125% (inactive).

For the compound `O=c1[nH]cc(F)c(=O)[nH]1`, the viability was 118% (inactive).

The same assay, now with this note: patient-derived ovarian cancer cells, CellTiter-Glo viability, 144 h; at 0.000305 µM; OCI-C5x cells; without rucaparib; stronger effect = lower value.
In the case of `Cc1ccc(-c2cc(C(F)(F)F)nn2-c2ccc(S(N)(=O)=O)cc2)cc1`, the viability was 107% (inactive).

In the case of `CN(CCOc1ccc(CC2SC(=O)NC2=O)cc1)c1ccccn1` (stereo unspecified), the viability is 124% (inactive).

On to `CCCCCCNC(=O)n1cc(F)c(=O)[nH]c1=O`, for which the viability is 114% (inactive).

In the case of `O=c1[nH]cc(F)c(=O)[nH]1`, the viability was 111% (inactive).

Staying with this assay, now noted: patient-derived ovarian cancer cells, CellTiter-Glo viability, 144 h; at 0.000305 µM; OCI-P5x cells; with rucaparib 20 µM; stronger effect = lower value; 100% = cells with rucaparib alone.
On to `Cc1ccc(-c2cc(C(F)(F)F)nn2-c2ccc(S(N)(=O)=O)cc2)cc1`, for which the viability is 84.7% (active).

`CN(CCOc1ccc(CC2SC(=O)NC2=O)cc1)c1ccccn1` (stereo unspecified): the viability is 91.6% (active).

Consider `CCCCCCNC(=O)n1cc(F)c(=O)[nH]c1=O`, for which the viability was 108% (inactive).

For the compound `O=c1[nH]cc(F)c(=O)[nH]1`, the viability is 113% (inactive).

Still in this assay, the particulars now being: patient-derived ovarian cancer cells, CellTiter-Glo viability, 144 h; at 0.000305 µM; OCI-P5x cells; without rucaparib; stronger effect = lower value.
As to `Cc1ccc(-c2cc(C(F)(F)F)nn2-c2ccc(S(N)(=O)=O)cc2)cc1`, the viability was 92.4% (active).

With `CN(CCOc1ccc(CC2SC(=O)NC2=O)cc1)c1ccccn1` (stereo unspecified), the viability was 99.1% (active).

On to `CCCCCCNC(=O)n1cc(F)c(=O)[nH]c1=O`, for which the viability is 129% (inactive).

In the case of `O=c1[nH]cc(F)c(=O)[nH]1`, the viability was 111% (inactive).

The assay is the same for the next values; noted with them: patient-derived ovarian cancer cells, CellTiter-Glo viability, 144 h; at 0.00122 µM; OCI-C5x cells; with rucaparib 10 µM; stronger effect = lower value; 100% = cells with rucaparib alone.
For the compound `Cc1ccc(-c2cc(C(F)(F)F)nn2-c2ccc(S(N)(=O)=O)cc2)cc1`, the viability was 104% (inactive).

For `CN(CCOc1ccc(CC2SC(=O)NC2=O)cc1)c1ccccn1` (stereo unspecified), the viability is 116% (inactive).

On to `CCCCCCNC(=O)n1cc(F)c(=O)[nH]c1=O`, for which the viability is 128% (inactive).

Consider `O=c1[nH]cc(F)c(=O)[nH]1`, for which the viability is 121% (inactive).

The assay is the same for the next values; noted with them: patient-derived ovarian cancer cells, CellTiter-Glo viability, 144 h; at 0.00122 µM; OCI-C5x cells; without rucaparib; stronger effect = lower value.
In the case of `Cc1ccc(-c2cc(C(F)(F)F)nn2-c2ccc(S(N)(=O)=O)cc2)cc1`, the viability is 111% (inactive).

Take `CN(CCOc1ccc(CC2SC(=O)NC2=O)cc1)c1ccccn1` (stereo unspecified): the viability was 133% (inactive).

Turning to `CCCCCCNC(=O)n1cc(F)c(=O)[nH]c1=O`, the viability was 121% (inactive).

Regarding `O=c1[nH]cc(F)c(=O)[nH]1`, the viability is 108% (inactive).
